{"source": "PubChem BioAssay (Tox21)", "note": "Values joined by “and” are separate entries in the source; they are usually repeats but may differ in a detail not shown here. Equal values may be shown once. Results filed as inconclusive are left out. Some structures have more than one record in an assay (separate samples or runs), and their calls can disagree. Active and inactive are the calls of the source. Calls follow the shape of the dose curve; as a rule, active = well fitted cell-killing curve with a large enough effect in the repeat runs; inconclusive = weak or mixed curves, or effect the other way; inactive = flat fitted curve, though single readings scatter. % is scaled to controls: 0 for no effect and ±100 for the full control effect; potency is read from the fitted curve at half-maximal effect."}
{"assay": "qHTS RealTime-Glo MT Cell Viability Assay in HEK293 cells - 40 hour (AID 1224874); also: nearly all actives have a fitted effect of over 50% in size", "conditions": "RealTime-Glo luminescence; max response: stronger effect = lower value", "excerpt": "U.S. Tox21 Program National Center for Advancing Translational Sciences [NCATS] NIH Chemical Genomics Center [NCGC] U.S. Environmental Protection Agency [EPA] National Institutes of Environmental Health Sciences [NIEHS] National Toxicology Program [NTP] U.S. Food and Drug Administration [FDA] Tox21 Assay Overview: Measure of cell viability is critical in the cell-base assay. Analysis of cell viability is necessary for the characterization of cell responses to cytotoxic drugs and environmental stress. A RealTime-Glo MT Cell Viability Assay to monitor cell viability in real time of continues cell culture during 40 hours of compound treatment was used to screen Tox21 10K library compounds in Hek293 cells. The RealTime-Glo MT Cell Viability Assay is a nonlytic, homogeneous, bioluminescent method to measure cell viability in real time using a simple, plate-based method. The assay involves adding NanoLuc luciferase and a cell-permeant prosubstrate to cells in culture. Viable cells reduce the proprietary prosubstrate to generate a substrate for NanoLuc luciferase. This substrate diffuses from cells into the surrounding culture medium, where it is rapidly used by the NanoLuc Enzyme to produce a luminescent signal. The signal correlates with the number of viable cells, making the assay well suited for cytotoxicity studies.\nTox21 Assay Protocol Summary: The mixture of Hek293 cell suspension and reagents were dispensed at 600cells/6 ul/well in 1536-well tissue culture treated black solid bottom plates using a Multidrop dispenser. After the assay plates were incubated at a 37 C/5% CO2 incubator for 5 hours, 23 nL of compounds dissolved in DMSO, positive and negative controls was transferred to the assay plate by a pintool work station. The plates were incubated at 37 C for 40 hours. The luminescence intensity were measured at 0h, 8h, 16h, 24h, 32h and 40h time points using ViewLux plate reader during compound treatment."}
{"compound": "CN=C(NC#N)NCCSCc1nc[nH]c1C", "max response": "4.13% (inactive) and 1.71% (inactive)"}
{"compound": "OCCOCCOCCOCCOCCO", "max response": "2.45% (inactive) and 0.674% (inactive)"}
{"compound": "COc1cc(NC(=O)CC(C)=O)c(OC)cc1Cl", "max response": "-13.4% (inactive)", "Potency": "12.3 µM (active)"}
{"compound": "OCC(CO)(CO)CO", "max response": "2.43% (inactive) and 2.9% (inactive)"}
{"compound": "COC(=O)OC", "max response": "8.45% (inactive) and 1.69% (inactive)"}
{"compound": "Clc1cccc(Cl)c1NC1=NCCN1", "max response": "1.29% (inactive) and 0.883% (inactive)"}
{"compound": "Cc1cccc(C)c1[N+](=O)[O-]", "max response": "-0.329% (inactive)"}
{"compound": "Nc1nc(N)c2nc(-c3ccccc3)c(N)nc2n1", "max response": "-27.6% (inactive)", "Potency": "24.8 µM (active) and 19.5 µM (active)"}
{"compound": "Cc1ccccc1C=O", "max response": "5.78% (inactive) and -0.406% (inactive)"}
{"compound": "Cc1ccncc1", "max response": "1.94% (inactive) and -1.5% (inactive)"}
{"compound": "CCCCCCCCO", "max response": "2.5% (inactive) and 9.18% (inactive)"}
{"compound": "OC1CCCCC1", "max response": "6.11% (inactive) and 1.84% (inactive)"}
{"compound": "Oc1ccc(Cc2ccccc2O)cc1", "Potency": "14 µM (active) and 17.4 µM (active)"}
{"compound": "NC(N)=S", "max response": "2.78% (inactive) and 0.322% (inactive)"}
{"compound": "Cc1ccc([N+](=O)[O-])cc1N", "max response": "10.1% (inactive) and 0.36% (inactive)"}
{"compound": "CC[N+](CC)(CC(=O)Nc1c(C)cccc1C)Cc1ccccc1", "max response": "-15.4% (inactive) and 1.42% (inactive)"}
{"compound": "CS(=O)(=O)c1ccc(Cl)cc1", "max response": "-0.177% (inactive) and 6.75% (inactive)"}
{"compound": "O=Cc1ccc(CO)o1", "max response": "-0.203% (inactive) and -12.4% (inactive)"}
{"compound": "COc1ccc(N)c(OC)c1", "max response": "-8.13% (inactive) and -8.26% (inactive)"}
{"compound": "COc1c(Cl)ccc(Cl)c1C(=O)O", "max response": "2.72% (inactive) and -3.19% (inactive)"}
{"compound": "CC(C=O)Cc1ccc(C(C)(C)C)cc1", "note": "(stereo not given)", "max response": "0.145% (inactive) and -7.53% (inactive)"}
{"compound": "COc1ccccc1[N+](=O)[O-]", "max response": "3.8% (inactive) and 3.66% (inactive)"}
{"compound": "CCCOCC(C)O", "note": "(stereo not given)", "max response": "6.7% (inactive) and -0.928% (inactive)"}
{"compound": "OCc1ccc(Cl)cc1Cl", "max response": "3.27% (inactive) and 4.82% (inactive)"}
{"compound": "CC(C)=CCC/C(C)=C/C=O", "max response": "4.59% (inactive) and 11.5% (inactive)"}
{"compound": "CC(CN1c2ccccc2Sc2ccccc21)N(C)C", "note": "(stereo not given)", "Potency": "39.3 µM (active) and 43.6 µM (active) and 6.01 µM (active)"}
{"compound": "CCOC(=O)CC(=O)OCC", "max response": "5.3% (inactive) and 0.825% (inactive)"}
{"compound": "NC1CCCCC1N", "note": "(stereo not given)", "max response": "-12.3% (inactive) and -1.05% (inactive)"}
{"compound": "CC(=O)C(C)C", "max response": "9.65% (inactive)"}
{"compound": "Cc1ccc(C(C)C)cc1", "max response": "2.75% (inactive) and 28.4% (inactive)"}
{"compound": "CCCCCCCCC(=O)O", "max response": "1.64% (inactive) and 2.96% (inactive)"}
{"compound": "COc1ccc2cc3[n+](cc2c1OC)CCc1cc2c(cc1-3)OCO2", "Potency": "4.4 µM (active) and 9.52 µM (active)"}
{"compound": "CC(O)CNCC(C)O", "note": "(stereo not given)", "max response": "3.16% (inactive)"}
{"compound": "CCc1cccc(O)c1", "max response": "-1.01% (inactive) and 0% (inactive)"}
{"compound": "CC/C=C(\\C(=O)N[C@@H]1C(=O)N2C(C(=O)OCOC(=O)C(C)(C)C)=C(COC(N)=O)CS[C@H]12)c1csc(N)n1", "max response": "11.8% (inactive) and 8.9% (inactive)"}
{"compound": "C=CC(=O)NCOCCCC", "max response": "1.11% (inactive) and 4.5% (inactive)"}
{"compound": "CC(C)(C)NC[C@H](O)COc1nsnc1N1CCOCC1", "max response": "-0.31% (inactive) and -1.2% (inactive)"}
{"compound": "CC(=O)OC/C=C(\\C)CCC=C(C)C", "max response": "-1.95% (inactive) and 0.392% (inactive)"}
